According to the antibiotic and cytotoxicity screens of Wong et al. (2023):
The campaign covered roughly 39,000 compounds. About 3,300 (8.5%) were called active. This excerpt belongs to a sample that is enriched for actives.

Each compound was assayed on HepG2 (assay: cytotoxicity call (relative viability < 0.9)). Conditions: 10 µM.
In the case of `O=C1CC2(CCNCC2)CN1`, the cytotoxicity call was “inactive”. In the case of `Nc1nc(=O)c2ncn([C@H]3O[C@@H](COP(=O)(O)OP(O)(O)=S)[C@H](O)[C@@H]3O)c2[nH]1`, the cytotoxicity call was “inactive”. With `CC12CCC3C(CCC4(O)CC(O)CCC34C=O)C1(O)CCC2C1=CC(=O)OC1` (configuration not stated) the cytotoxicity call was “active”. `COC(=O)C[C@@H]1CC[C@@H]2NC[C@H](O)COC[C@H]2O1` was tested, and the cytotoxicity call was “inactive”. `C=C(C)c1cc2cc(C(C)=O)c(O)cc2o1` was tested, and the cytotoxicity call was “active”. With `O=C(NC(=O)c1c(F)cccc1F)Nc1cc(Cl)c(OC(F)(F)C(F)C(F)(F)F)cc1Cl` (configuration not stated) the cytotoxicity call was “active”. With `O=C1CC[C@@H]2NCC[C@H]2N1` the cytotoxicity call was “inactive”. In the case of `CC12CCC(=O)C=C1C=CC1C2CCC2(C)C1CCC2(O)CCC(=O)[O-].[K+]` (configuration not stated), the cytotoxicity call was “inactive”. For `C[C@]12CC/C(=N\OCCN)C[C@@H]1C(=O)C[C@@H]1[C@@H]2CC[C@]2(C)C(=O)CC[C@@H]12`, the cytotoxicity call was “inactive”. For `N=C(N)/N=C(\N)Nc1ccc(Cl)cc1`, the cytotoxicity call was “inactive”. In the case of `NC(=O)[C@H]1CNC(=O)C1`, the cytotoxicity call was “inactive”. In the case of `CCOC1OC2OC3(C)CCC4C(C)CCC(C1C)C24OO3` (configuration not stated), the cytotoxicity call was “active”. In the case of `COC(C)(C)CCCC(C)CC=CC(C)=CC(=O)OC(C)C` (configuration not stated), the cytotoxicity call was “inactive”. For `CN1C[C@@H]2CNC[C@@H]2C1=O`, the cytotoxicity call was “inactive”. With `CCC1(c2ccccc2)C(=O)NC(=O)NC1=O` the cytotoxicity call was “inactive”. In the case of `COc1ccc(OC(=O)N(C)C[C@H]2OCc3ccccc3-c3c(n(C)c4ccccc34)C(=O)N([C@H](C)CO)C[C@H]2C)cc1`, the cytotoxicity call was “inactive”. `Cc1cc(CCN)on1` was tested, and the cytotoxicity call was “inactive”. With `CN(C)C(=O)Oc1cccc([N+](C)(C)C)c1.COS(=O)(=O)[O-]` the cytotoxicity call was “inactive”. For `CC(C)[N+](C)(CCC(C(N)=O)(c1ccccc1)c1ccccc1)C(C)C.[I-]`, the cytotoxicity call was “inactive”. In the case of `C[C@@H]1CN([C@H](C)CO)C(=O)c2c(c3ccccc3n2C)-c2ccccc2CO[C@H]1CN(C)C(=O)Oc1ccccc1`, the cytotoxicity call was “inactive”. With `CN(CCC[C@@H](O)c1cccnc1)[NH2+][O-]` the cytotoxicity call was “inactive”. `N[C@H]1CNC(=O)C1` was tested, and the cytotoxicity call was “inactive”. For `Cc1ccc(OC(=O)N(C)C[C@H]2OCc3ccccc3-c3c(n(C)c4ccccc34)C(=O)N([C@@H](C)CO)C[C@H]2C)cc1`, the cytotoxicity call was “inactive”. With `COC(=O)[C@@H]1[C@@H](CO)[C@@H]2Cn3c(cccc3=O)[C@H]1N2C(=O)C1CC1` the cytotoxicity call was “inactive”. In the case of `CN1C[C@H]2CN[C@H]2C1`, the cytotoxicity call was “inactive”. With `NC(=O)c1cc([N+](=O)[O-])cc([N+](=O)[O-])c1` [listing 1 of 2 here] the cytotoxicity call was “inactive”. `CO[C@H]1[C@@H](O)[C@@H](O[C@H]2CC[C@]3(C=O)[C@@H]4[C@@H](CC[C@]3(O)C2)[C@@]2(O)CC[C@H](C3=CC(=O)OC3)[C@@]2(C)C[C@H]4OC(C)=O)O[C@@H](C)[C@@H]1OC(C)=O` was tested, and the cytotoxicity call was “inactive”. `Cn1cc(N2C[C@@H]3CNC[C@@H]3C2=O)cn1` was tested, and the cytotoxicity call was “inactive”. For `CO[C@@H]1[C@H](OC(=O)NC(=O)CCl)CC[C@]2(CO2)[C@H]1[C@@]1(C)O[C@@H]1CC=C(C)C`, the cytotoxicity call was “inactive”. With `C[C@H]1C[C@@H]2CNC[C@@H]2O1` the cytotoxicity call was “inactive”. In the case of `CC[C@H]1/C=C/C=C/C[C@@H](C)[C@H](O)[C@@](C)(O)C(=O)[C@@H](C)[C@H](O)[C@@H](C)C(=O)[C@@H](C)[C@H](O)[C@@H](C)/C=C/C(=O)O[C@@H]2[C@H](C)[C@H](CC1)O[C@]1(CC[C@H](C)[C@H](C[C@@H](C)O)O1)[C@H]2C`, the cytotoxicity call was “inactive”. With `COc1ccc(OC)c(C(O)C(C)N)c1.Cl` (configuration not stated) the cytotoxicity call was “active”. `CC(C)C12OC1C1OC13C1(C)CCC4=C(COC4=O)C1CC1OC13C2O` (configuration not stated) was tested, and the cytotoxicity call was “active”. In the case of `N=C(N)N/N=C/c1ccc2c(c1)OCO2`, the cytotoxicity call was “inactive”. With `O[C@@]12CCCC[C@@H]1CNCC2` the cytotoxicity call was “inactive”. For `C[C@@H]1CN([C@H](C)CO)C(=O)CCCn2cc(nn2)CO[C@@H]1CN(C)C(=O)Oc1ccc2ccccc2c1`, the cytotoxicity call was “inactive”. For `O=C(NC[C@H]1CC[C@]2(CNCCOC2)O1)c1ccnnc1`, the cytotoxicity call was “inactive”. With `CN1C[C@@H](C(=O)O)CN2CCN(C(=O)c3ccncc3F)C[C@@H]2C1` the cytotoxicity call was “inactive”. `COc1cc2c(c(OC)c1OC)-c1ccc(O)c(=O)cc1C(NC(C)=O)CC2` (configuration not stated) was tested, and the cytotoxicity call was “inactive”. In the case of `Cl.NNCc1ccccc1`, the cytotoxicity call was “inactive”. With `O=C1CC[C@]2(CCCN(Cc3cnc[nH]3)C2)N1` the cytotoxicity call was “inactive”. With `CC(=O)OC[C@]12CCC(C)=C[C@H]1O[C@@H]1[C@H](O)[C@@H](OC(C)=O)[C@@]2(C)[C@]12CO2` the cytotoxicity call was “active”. With `CCC(N)C(O)c1ccc(O)c(O)c1.Cl` (configuration not stated) the cytotoxicity call was “active”. In the case of `COC1C(O)C(C)OC(OC2CCC3(C)C4CCC5(C)C(C6=CC(=O)OC6)CCC5(O)C4CCC3(O)C2)C1O` (configuration not stated), the cytotoxicity call was “inactive”. For `COC(=O)[C@H]1CNCCN1c1ccccc1`, the cytotoxicity call was “inactive”. In the case of `CC(=O)O[C@H]1C[C@H](O[C@H]2[C@@H](O)C[C@H](O[C@H]3[C@@H](O)C[C@H](O[C@H]4CC[C@@]5(C)[C@@H](CC[C@H]6[C@@H]5C[C@@H](O)[C@]5(C)[C@@H](C7=CC(=O)OC7)CC[C@]65O)C4)O[C@@H]3C)O[C@@H]2C)O[C@H](C)[C@H]1O[C@@H]1O[C@H](CO)[C@@H](O)[C@H](O)[C@H]1O`, the cytotoxicity call was “active”. `O=C(O)[C@H]1C[C@H]2CCCCN2C1` was tested, and the cytotoxicity call was “inactive”. In the case of `O=C1C=CC(=O)c2c(O)cccc21`, the cytotoxicity call was “active”. `Cc1cccc(Cc2cnc[nH]2)c1C` was tested, and the cytotoxicity call was “inactive”. `Cl.N=C(N)NN` was tested, and the cytotoxicity call was “inactive”. With `Cc1cccnc1N1CCNCC1` the cytotoxicity call was “inactive”. With `CN1CCCCC1c1ccc(-c2cccnc2)nc1.Cl` (configuration not stated) the cytotoxicity call was “inactive”. With `O=C1[O][SbH]23[O]C(=O)[C@H]([O]2)[C@H]2[O][SbH]4([O]C(=O)[C@H]([O]4)[C@H]1[O]3)[O]C2=O` the cytotoxicity call was “active”. With `O=[N+]([O-])C(Br)(CO)CO` [listing 1 of 2 here] the cytotoxicity call was “active”. For `Cc1cc[n+](C)cc1`, the cytotoxicity call was “inactive”. With `CC[C@@H]1/C=C/C=C/C[C@H](C)[C@@H](O)[C@](C)(O)C(=O)[C@H](C)[C@@H](O)[C@H](C)C(=O)[C@H](C)[C@@H](O)[C@H](C)/C=C/C(=O)O[C@H]2[C@@H](C)[C@@H](CC1)O[C@@]1(CC[C@@H](C)[C@@H](C[C@H](C)O)O1)[C@@H]2C` the cytotoxicity call was “inactive”. With `NC1(c2ccc(F)cc2)CCC1` the cytotoxicity call was “inactive”. With `COc1ccc(C=O)cc1` the cytotoxicity call was “inactive”. With `Cc1cc(C)nc(NC2=NCCN2)n1` the cytotoxicity call was “inactive”. In the case of `O=C1NCN(c2ccccc2)C12CCNCC2`, the cytotoxicity call was “inactive”. In the case of `CC(=O)OC1CC(OC2C(O)CC(OC3C(O)CC(OC4CCC5(C)C(CCC6C5CC(O)C5(C)C(C7=CC(=O)OC7)CCC65O)C4)OC3C)OC2C)OC(C)C1OC1OC(CO)C(O)C(O)C1O` (configuration not stated), the cytotoxicity call was “active”. For `C=CC1CN2CCC1CC2C(O)c1ccnc2ccccc12` (configuration not stated), the cytotoxicity call was “inactive”. For `CC(=O)OC1CC(OC(C)=O)C2(C)C(CC(OC(C)=O)C3(C)C2CCC2(C)C(c4ccoc4)C(=O)C4OC423)C1(C)C` (configuration not stated), the cytotoxicity call was “inactive”. `CNC[C@@H](O)c1ccc(O)c(OC)c1` was tested, and the cytotoxicity call was “inactive”. `O=C1CCCC2C3CCCN4CCCC(CN12)C34` (configuration not stated) was tested, and the cytotoxicity call was “inactive”. With `C[C@H]1O[C@H](n2cnc3c(N)ncnc32)C[C@H]1O` the cytotoxicity call was “inactive”. With `CN1CCOC[C@]2(CCCNC2)C1` the cytotoxicity call was “inactive”. In the case of `O=[N+]([O-])O[C@@H]1CO[C@H]2[C@@H]1OC[C@@H]2O`, the cytotoxicity call was “inactive”. For `NC[C@@H](O)c1ccc(Br)cc1`, the cytotoxicity call was “inactive”. `CN1[C@H](CO)[C@H]2c3ccccc3NC[C@H]21` was tested, and the cytotoxicity call was “inactive”. For `NC(=O)c1cc([N+](=O)[O-])cc([N+](=O)[O-])c1` [listing 2 of 2 here], the cytotoxicity call was “inactive”. With `C#CC1(O)C=CC2C3CCC4=CC(=O)CCC4C3CCC21CC` (configuration not stated) the cytotoxicity call was “inactive”. In the case of `C=C(C)[C@@H]1[C@H]2OC(=O)[C@@H]1[C@]1(O)C[C@H]3O[C@]34C(=O)O[C@H]2[C@]14C`, the cytotoxicity call was “inactive”. With `C1CNC[C@@H](N2CCCC2)C1` the cytotoxicity call was “inactive”. `CC1CC(C)C(=O)C(C(O)CC2CC(=O)NC(=O)C2)C1` (configuration not stated) was tested, and the cytotoxicity call was “active”. For `CC=C1CC(C)C(O)(CO)C(=O)OCC2=CCN3CCC(OC1=O)C23` (configuration not stated), the cytotoxicity call was “inactive”. With `CC(=O)OC1C(=O)C2(C)C(O)CC3OCC3(OC(C)=O)C2C(OC(=O)c2ccccc2)C2(O)CC(O)C(C)=C1C2(C)C` (configuration not stated) the cytotoxicity call was “active”. `O=[N+]([O-])C(Br)(CO)CO` [listing 2 of 2 here] was tested, and the cytotoxicity call was “active”. `COC(=O)[C@@]1(Cc2ccccc2N=[N+]=[N-])N=C(c2ccc(OCCCO)cc2)O[C@H]1c1ccccc1CN=[N+]=[N-]` was tested, and the cytotoxicity call was “inactive”. `COc1cc2c3cc1Oc1c(OC)c(OC)cc4c1C(Cc1cccc(c1)Oc1ccc(c(O)c1)CC3N(C)CC2)N(C)CC4.Cl.Cl` (configuration not stated) was tested, and the cytotoxicity call was “active”. For `COc1cc(C2c3cc4c(cc3C(O)C3COC(=O)C23)OCO4)cc(OC)c1OC` (configuration not stated), the cytotoxicity call was “active”. For `Oc1ccc(Cl)cc1`, the cytotoxicity call was “inactive”. `C[C@H](N)Cn1ccc2cc(F)c(Cl)cc21` was tested, and the cytotoxicity call was “inactive”. In the case of `CN1C(=O)NC(=O)/C(=C\c2ccc(O)cc2)C1=O`, the cytotoxicity call was “inactive”. In the case of `CCN(CC)C1CCCCC1`, the cytotoxicity call was “inactive”. With `CN1C(=O)[C@]23CC4=CC=C[C@H](O)[C@H]4N2C(=O)[C@@]1(CO)SS3` the cytotoxicity call was “active”. With `NCCc1nnc2n1CCCCC2` the cytotoxicity call was “inactive”. In the case of `CN1CCO[C@H]2CN(c3ncccn3)C[C@@H]21`, the cytotoxicity call was “inactive”. For `O=c1n(Cl)c(=O)n(Cl)c(=O)n1Cl`, the cytotoxicity call was “inactive”. With `CO[C@H]1[C@H](O)[C@@H](O[C@H]2[C@@H](C)O[C@@H](O[C@H]3[C@H](C)O[C@H](O[C@H]4CC[C@@]5(C)[C@@H](CC[C@@]6(O)[C@@H]5C[C@@H](O)[C@]5(C)[C@]6(O)CC[C@@]5(O)[C@@H](C)O)C4)C[C@@H]3OC)C[C@H]2OC)O[C@@H](C)[C@H]1O` the cytotoxicity call was “inactive”. In the case of `CC12CCC(O)CC1CCC1C2CC(O)C2(C)C(C3=CC(=O)OC3)CCC12O` (configuration not stated), the cytotoxicity call was “active”. With `Cc1ccc2n[nH]c(CN)c2c1` the cytotoxicity call was “inactive”. With `CC(=O)N1CCCC[C@]12CCNC2` the cytotoxicity call was “inactive”. For `Nc1nnns1`, the cytotoxicity call was “inactive”. For `CN(C)[C@@H](CN)c1cccc(C(F)(F)F)c1`, the cytotoxicity call was “inactive”. `O=C1COC2(CNC2)CN1` was tested, and the cytotoxicity call was “inactive”. In the case of `Cl.c1ccc2c(c1)OCC(C1=NCCN1)O2` (configuration not stated), the cytotoxicity call was “active”.
